The nature of assay [1]: qHTS assay to test for compound auto fluorescence at 460 nm (blue) in HEK293 cell free culture (AID 720681). The procedure, abridged: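 Test compounds were pinned into cell-free culture medium (DMEM with 10% FBS) and fluorescence was read directly at Ex/Em 405/460 nm. Signals were expressed as fluorescence equivalents of triamterene, with DMSO vehicle as control.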
In general terms: Quantitative high-throughput screening tests each substance at several concentrations.

Assay [2] in a line: qHTS assay to test for compound auto fluorescence at 535 nm (green) in HEK293 cell free culture (AID 720682). The essentials:
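Compounds were pin-transferred into cell-free DMEM with 10% FBS, and green fluorescence was read at excitation 485 nm and emission 535 nm. Intensities were expressed as fluorescein-equivalent values.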

Assay [3] in a line: qHTS assay to test for compound auto fluorescence at 590 nm (red) in HEK293 cell free culture (AID 720683). The procedure, abridged: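 Tox21 10K library compounds were pinned into cell-free DMEM with 10% FBS and fluorescence was read at excitation 540 nm. Activity is expressed as Rose Bengal sodium equivalency.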
A short description of assay [4]: qHTS assay to test for compound auto fluorescence at 590 nm (red) in HepG2 cell free culture (AID 720684). The procedure, abridged:
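Red fluorescence (540 nm excitation, 590 nm emission) was measured after compound transfer into cell-free MEM supplemented with 10% FBS. Values are equivalencies against Rose Bengal sodium.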

The nature of assay [5]: qHTS assay to test for compound auto fluorescence at 460 nm (blue) in HepG2 cell free culture (AID 720685). The procedure, abridged:
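Compound (23 nL) or DMSO pinned into cell-free MEM with 10% FBS; blue fluorescence read at 405/460 nm excitation/emission, expressed as auto-fluorescence equivalency to triamterene.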

The nature of assay [6]: qHTS assay to test for compound auto fluorescence at 535 nm (green) in HepG2 cell free culture (AID 720686).
The nature of assay [7]: qHTS assay to test for compound auto fluorescence at 460 nm (blue) in HepG2 cells (AID 720687). The essentials: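 Cells (2,000/well in MEM with 10% FBS) attached overnight at 37 C, then were exposed to compound or DMSO for 1 hr at 37 C, 5% CO2. Fluorescence read at Ex/Em 405/460 nm, expressed as triamterene-equivalent signal.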
The target in assay [8] is Glucocorticoid receptor (Homo sapiens) (UniProt P04150). As to the kind of experiment: qHTS assay to identify small molecule agonists of the glucocorticoid receptor (GR) signaling pathway (AID 720691; active means well fitted activation curve with a large enough effect in the signal ratio in the repeat runs, not every such curve was filed as active; the % refers to the signal ratio). The procedure, abridged: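 Agonist mode in a HeLa line carrying a GRE-controlled beta-lactamase reporter. Compounds act for 18 h at 37 C before a 2 h room-temperature FRET substrate step and fluorescence reading.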
Sequence of Glucocorticoid receptor (Homo sapiens) (P04150 whole entry, looked up): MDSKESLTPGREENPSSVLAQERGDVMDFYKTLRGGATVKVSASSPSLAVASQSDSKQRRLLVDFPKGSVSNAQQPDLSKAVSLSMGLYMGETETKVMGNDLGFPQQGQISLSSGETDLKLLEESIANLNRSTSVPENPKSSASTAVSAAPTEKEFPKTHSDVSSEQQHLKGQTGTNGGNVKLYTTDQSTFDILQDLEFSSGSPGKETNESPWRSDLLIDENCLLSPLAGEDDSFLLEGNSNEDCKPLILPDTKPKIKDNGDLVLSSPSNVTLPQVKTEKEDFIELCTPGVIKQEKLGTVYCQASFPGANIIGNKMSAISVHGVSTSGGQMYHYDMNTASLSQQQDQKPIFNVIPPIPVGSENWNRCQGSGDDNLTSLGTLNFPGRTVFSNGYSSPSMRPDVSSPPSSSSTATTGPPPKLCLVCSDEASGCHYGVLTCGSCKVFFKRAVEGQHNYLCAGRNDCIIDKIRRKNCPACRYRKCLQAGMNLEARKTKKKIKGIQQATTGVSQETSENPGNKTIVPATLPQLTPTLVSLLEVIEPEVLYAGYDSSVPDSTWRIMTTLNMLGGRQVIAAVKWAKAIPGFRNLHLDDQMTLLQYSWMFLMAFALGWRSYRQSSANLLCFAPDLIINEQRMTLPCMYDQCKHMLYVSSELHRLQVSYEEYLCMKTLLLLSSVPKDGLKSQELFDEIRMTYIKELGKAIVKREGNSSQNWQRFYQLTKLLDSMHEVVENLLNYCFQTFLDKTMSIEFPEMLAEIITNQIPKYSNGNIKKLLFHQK

For assay [9] the target is unchanged. In words: qHTS assay to identify small molecule antagonists of the glucocorticoid receptor (GR) signaling pathway (AID 720692; active means well fitted inhibition curve with a large enough effect in the signal ratio in the repeat runs, not every such curve was filed as active; the % refers to the signal ratio; further: potency means the concentration at half of the fitted maximal effect). The procedure, abridged: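 Cells plated, rested 4 h at 37 C/5% CO2; compounds in DMSO pin-transferred; dexamethasone added to 5 nM final; 18 h at 37 C; B/G FRET substrate added, 2 h room temperature; fluorescence measured.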

Several values for one entry are separate records, joined by “and”; a condition that tells them apart may be missing. Equal entries are not always repeated. Results filed as inconclusive are left out. Activity calls are given as the source filed them. Unless noted, the call rests on the fitted dose curve; in most records, active means well fitted curve in the direction sought with a large enough effect in the repeat runs; inconclusive means weak or mixed curves; inactive means flat fitted curve, though single readings scatter.

With `COC(=O)NC(=S)Nc1ccccc1NC(=S)NC(=O)OC`, the call in [1], in assay [2], in [3], in assay [4], in assay [5] and in assay [6] was inactive. The call in [7] and in assay [8] was inactive. Further, the Potency result in assay [9] was “inactive”.
Consider `CCOP(=S)(OCC)Oc1cnc2ccccc2n1`, for which the outcome in [1], in [2], in assay [3], in [4], in assay [5] and in assay [6] was inactive. In addition, the result in assay [7] and in assay [8] was inactive. In addition, the Potency result in [9] is “inactive”.
For `O=C1CCCN1`, the molecule was classed as inactive in assay [1], in assay [3], in [4], in assay [5], in [6] and in [7]. Further, in assay [8], the molecule was called inactive. In [9], the Potency result is “inactive”.
`CC1C=[C-]C=C1.[C-]#[O+].[C-]#[O+].[C-]#[O+].[Mn]`: the result in assay [1], in assay [2], in [3], in assay [4], in assay [5] and in assay [6] was inactive. Besides, the result in assay [7] and in assay [8] was inactive. Moreover, in assay [9], the Potency entry was “inactive”.
Consider `O=S(=O)(c1ccc(O)cc1)c1ccc(O)cc1`, for which the molecule was classed as inactive in assay [1], in assay [2], in assay [3], in [4], in [5] and in [6]. The result in [7] and in assay [8] was inactive. Further, the Potency entry in assay [9] was “inactive”.
Consider `CCOP(=S)(OCC)SCCSCC`, for which the outcome in [1], in [2], in [3], in assay [4], in [5] and in [6] was inactive. In addition, the call in [7] and in assay [8] was inactive. The Potency result in assay [9] is “inactive”.
For the molecule `COC(=O)NS(=O)(=O)c1ccc(N)cc1`, the molecule was classed as inactive in assay [1], in [2], in [3], in assay [4], in assay [5] and in assay [6]. Further, the result in assay [7] and in [8] was inactive. Besides, in [9], the Potency result is “inactive”.
With `CN1C(=O)CN=C(c2ccccc2)c2cc(Cl)ccc21`, the molecule was called inactive in assay [1], in assay [2], in [3], in assay [4], in [5] and in [6]. The outcome in [7] and in assay [8] was inactive. Further, in assay [9], the Potency was 13.4 µM (active) and 28 µM (active).
Turning to `C1CN2CCN1CC2`, the molecule was classed as inactive in [1], in [2], in assay [3], in [4], in assay [5] and in assay [6]. Also, the result in assay [7] was inactive.
Take `CCOP(OCC)OCC`: the outcome in assay [1], in assay [3], in [4], in assay [5], in assay [6] and in assay [7] was inactive.
As for `O=C(NC(=O)c1c(F)cccc1F)Nc1cc(Cl)c(OC(F)(F)C(F)C(F)(F)F)cc1Cl` (stereo unspecified), the molecule was classed as inactive in assay [1], in assay [2], in [3], in assay [4], in assay [5] and in assay [6]. Also, the outcome in assay [7] and in [8] was inactive. Also, in assay [9], the Potency result was “inactive”.
Consider `C1CC2OC2CC1C1CO1` (stereo unspecified), for which the result in [1], in [3], in assay [4], in assay [5], in assay [6] and in assay [7] was inactive.
On to `CN=C=S`, for which the call in assay [1], in assay [3], in [4], in [5], in [6] and in assay [7] was inactive.
`CC(=O)C=C(C)C`: the call in assay [1], in assay [2], in assay [3], in [4], in assay [5] and in assay [6] was inactive. For the same molecule, the molecule was called inactive in assay [7] and in assay [8]. The Potency result in [9] was “inactive”.
Take `Oc1ccccc1Cl`: the result in assay [1], in [2], in [3], in assay [4], in [5] and in assay [6] was inactive. Further, the molecule was called inactive in assay [7] and in [8]. In addition, the Potency result in assay [9] was “inactive”.
Consider `O=[N+]([O-])c1ccc(Oc2ccc(Cl)cc2Cl)cc1`, for which the molecule was called inactive in [1], in [2], in assay [3], in [4], in assay [5] and in assay [6]. Besides, the call in assay [7] and in assay [8] was inactive. The Potency entry in assay [9] is “inactive”.
On to `Nc1ccc(Br)cc1`, for which the call in [1], in assay [3], in assay [4], in assay [5], in assay [6] and in [7] was inactive. The molecule was classed as inactive in assay [8].
On to `CCC[CH2][Sn]([Cl])([Cl])[Cl]`, for which the result in assay [1], in assay [2], in assay [3], in assay [4], in assay [5] and in assay [6] was inactive. In addition, the molecule was called inactive in assay [7] and in assay [8].
For the molecule `CCCCN(CC)C(=O)SCCC`, the molecule was classed as inactive in assay [1], in assay [2], in assay [3], in assay [4], in assay [5] and in assay [6]. The outcome in [7] and in assay [8] was inactive. Further, in [9], the Potency entry is “inactive”.
`CN(C)[C@@H]1C(=O)C(C(N)=O)=C(O)[C@@]2(O)C(=O)C3=C(O)c4c(O)cccc4[C@@](C)(O)[C@H]3C[C@@H]12`: the outcome in assay [1], in assay [3], in assay [4], in assay [5], in [6] and in assay [7] was inactive. Also, the call in assay [8] was inactive. In [9], the Potency result was “inactive”.
As for `O=C(O)c1ccccn1`, the molecule was classed as inactive in assay [1], in assay [3], in [4], in assay [5], in [6] and in assay [7]. Besides, the result in [8] was inactive. In assay [9], the Potency result was “inactive”.
`C#CC(C)(C)NC(=O)c1cc(Cl)cc(Cl)c1`: the molecule was called inactive in assay [1], in assay [3], in assay [4], in [5], in assay [6] and in assay [7]. Moreover, the outcome in assay [8] was inactive. In addition, in assay [9], the Potency entry is “inactive”.
As to `COCCl`, the outcome in assay [1], in [3], in assay [4], in [5], in [6] and in [7] was inactive. In [8], the molecule was called inactive. Also, the Potency result in assay [9] is “inactive”.
For `CC(C)(Cl)Cl`, the molecule was classed as inactive in [1], in [2], in assay [3], in [4], in assay [5] and in assay [6]. Further, the molecule was classed as inactive in [7] and in assay [8]. Also, the Potency entry in [9] is “inactive”.
Regarding `CC1OC(C)OC(C)O1` (stereo unspecified), the call in assay [1], in assay [3], in assay [4], in assay [5], in assay [6] and in assay [7] was inactive.
Turning to `COC(=O)c1ccccc1N`, the molecule was classed as inactive in [1], in assay [3], in assay [4], in assay [5], in [6] and in assay [7]. Moreover, the molecule was called inactive in assay [8]. Moreover, the Potency entry in assay [9] is “inactive”.
Consider `C#CCN(C)[C@H](C)Cc1ccccc1`, for which the result in assay [1], in assay [2], in assay [3], in [4], in [5] and in assay [6] was inactive. Moreover, the molecule was classed as inactive in assay [7] and in assay [8]. Further, the Potency result in assay [9] was “inactive”.
On to `CCC12COCN1COC2`, for which the call in assay [1], in assay [3], in assay [4], in assay [5], in [6] and in assay [7] was inactive.
On to `Clc1ccccc1Cl`, for which the molecule was classed as inactive in [1], in assay [2], in [3], in [4], in assay [5] and in [6]. The call in [7] and in [8] was inactive. Besides, the Potency entry in assay [9] is “inactive”.
On to `C[C@]12CC[C@H]3[C@@H](CC[C@@]45O[C@@H]4C(O)=C(C#N)C[C@]35C)[C@@H]1CC[C@@H]2O`, for which the outcome in assay [1], in assay [3], in assay [4], in [5], in assay [6] and in assay [7] was inactive.

These data come from PubChem BioAssay (Tox21).
